PubChem BioAssay (NCI)
About 83,000 compounds went through this panel and 20% of them were active in at least one assay; those are over-represented in the sample as a whole.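 Interpretation: 100, growth as untreated; towards 0, rising growth inhibition; 0, no net growth; 0 to -100, cell death. Compounds scoring below 10 were considered active.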 A number with no mark means an inactive call. Activity calls are given as the source filed them.

Tests used:
Test in all cases: NCI-60 one-dose screen, 48 h (100 = growth as untreated, 0 = no growth, -100 = all killed)
Conditions in all cases: 10 µM unless noted
NCI-H23 lung = test system: NCI-H23 lung
NCI-H226 lung = test system: NCI-H226 lung
NCI-H322M lung = test system: NCI-H322M lung
HOP-62 NSCLC = test system: HOP-62 NSCLC
NCI-H460 lung = test system: NCI-H460 lung
HOP-92 NSCLC = test system: HOP-92 NSCLC
NCI-H522 lung = test system: NCI-H522 lung
A549/ATCC NSCLC = test system: A549/ATCC NSCLC
786-0 renal = test system: 786-0 renal
COLO 205 colon = test system: COLO 205 colon

Compound | growth (NCI-H23 lung) | growth (NCI-H226 lung) | growth (NCI-H322M lung) | growth (HOP-62 NSCLC) | growth (NCI-H460 lung) | growth (HOP-92 NSCLC) | growth (NCI-H522 lung) | growth (A549/ATCC NSCLC) | growth (786-0 renal) | growth (COLO 205 colon)
CN(C)c1nc(NCCNS(=O)(=O)c2ccc(C(=O)/C=C/c3ccc(Cl)cc3)cc2)nc(N2CCOCC2)n1 | 9.4% (active) | 74.9% | 81.2% | 74.8% | 50.7% | 67.9% | 25% | 12% | -41.6% (active) | 21.1%
CN1C(=O)/C(=C\C(=O)c2cc3ccccc3oc2=O)c2ccccc21 | 46.3% | 75.4% | 98.7% | 54.4% | 92.1% | 64.3% | -68.8% (active) | 78.3% | 80.7% | 52.2%
Clc1ccc(CNc2nc(SCCN3CCOCC3)nc3c2cnn3CC(Cl)c2ccc(Br)cc2)cc1 (stereo not drawn) | 49.4% | 62.6% | 83.8% | 58.6% | 25.1% | 48% | 48.5% | 23.4% | 39.6% | 5.78% (active)
Nc1nn2c(-c3cc4cc(Br)ccc4oc3=O)ccnc2c1N=Nc1ccc(S(N)(=O)=O)cc1 | 50.6% | 77.6% | 78.3% | 41.8% | 52% | 83.2% | 93.3% | 107% | 86.1% | 96.5%
Fc1ccc(N2CC(Cn3c(C(F)(F)F)cc4c(Cl)ncnc43)C2)c(F)c1 | -76% (active) | 116% | 45.7% | 46.8% | -72.9% (active) | -7.85% (active) | 9.73% (active) | 108% | 79.2% | 65%
Cc1cc(=O)oc2cc(OCC(O)CNN3C(=O)c4cccc5c(N6CCN(C)CC6)ccc(c45)C3=O)ccc12 (stereo not drawn) | 98.4% | 102% | 101% | 99.8% | 99.4% | 68.3% | 98.2% | 99.8% | 97.8% | 87.7%
O=C(N/N=C/c1ccc(B(O)O)s1)c1[nH]c2ccc(Br)cc2c1-c1ccccc1 | -94.9% (active) | -45.2% (active) | -79.1% (active) | -69.8% (active) | -76% (active) | -60.2% (active) | -83% (active) | -62.8% (active) | -66.2% (active) | -81.8% (active)
COc1ccccc1NC(=O)c1ccc(NC(=O)CCl)s1 | -66% (active) | -34.6% (active) | 94.1% | 41.9% | -16% (active) | -0.226% (active) | -77.3% (active) | -2.86% (active) | -93.4% (active) | 9.16% (active)
Nc1cc(-c2c[nH]c3ccc(Cl)cc23)nc2cc(-c3c[nH]c4ccccc34)nn12 | -56% (active) | 35.5% | 5.87% (active) | -48% (active) | -65.9% (active) | -22.8% (active) | -75% (active) | -8.14% (active) | -52.1% (active) | -86% (active)
C=CCSc1nnc(-c2c(C)nc3sccn23)o1 | 88.7% | 76.1% | 84.9% | 106% | 95.8% | 72.4% | 89% | 92.7% | 89.8% | 107%
O=C(CSc1nc2sc3c(c2c(=O)n1-c1ccc(Cl)cc1)CCCC3)NNC(=O)c1ccc(F)cc1 | 73.7% | 62.7% | 73.8% | 23.7% | 88.6% | 69.2% | 77.3% | 94.2% | 96.8% | 125%
COc1ccc(/C=C/C(=O)c2ccc(OC)c(S(N)(=O)=O)c2)c(C(F)(F)F)c1 | -78.3% (active) | -40.9% (active) | -2.93% (active) | -5.21% (active) | 4.78% (active) | 6.4% (active) | 9.43% (active) | 10.6% | -82% (active) | 
COc1cccc(/C=C/c2nc3ccccc3c(=O)n2CC(=O)Nc2ccccc2)c1 | 59.2% | 13.9% | 72.3% | 4.65% (active) | 51.4% | 19.5% | 53.3% | 16.9% | -8.65% (active) | 75.5%
C/C(=N/O)c1ccc(NC(=O)CSc2nnc(-c3ccc(-c4nc5ccc(Cl)cc5[nH]4)cc3)o2)cc1 | -59.5% (active) | -39% (active) | 3.18% (active) | -82% (active) | -100% (active) | -53.4% (active) | -48.6% (active) | -13.3% (active) | -66.1% (active) | 
Cc1[nH]nc2ccc3nc(-c4cn[nH]c4C(F)(F)F)c4c(c3c12)CCCC4 | -8.3% (active) | -5.98% (active) | 2.15% (active) | 5.21% (active) | 1.29% (active) | -18.3% (active) | -54% (active) | -2.97% (active) | -21.2% (active) | -18.6% (active)
NS(=O)(=O)c1ccc(Nc2nc(N/N=C/c3cc(Br)c(O)c(Br)c3)nc(Nc3ccccc3)n2)cc1 | 27.7% | 54.7% | 37.6% | 27% | 99.8% | -4.41% (active) | 49.4% | 97.6% | 25.1% | 88%
CC(=O)Nc1ccc(S(=O)(=O)Nc2ccc(-c3ccc4c(c3)NC(=O)/C4=C\c3ccc[nH]3)cc2)cc1 | 42.1% | 85% | 64.8% | 87% | 38.6% | 91.5% | 75.2% | 79.6% | 104% | 96.6%
O=C(Nc1nc2ccc([N+](=O)[O-])cc2s1)Nc1ccc(Cl)cc1Cl | 18.2% | 61.1% | 72.2% | 39.8% | 27.6% | 29.1% | 20.3% | 55.8% | 19.6% | 74.7%
S=C(NCCc1ccccc1)Nc1ccc(OCc2nc3ccc(Cl)cc3[nH]2)cc1 | 28.6% | 67.1% | 57.5% | 49.7% | 10.8% | 14.4% | -26.8% (active) | 51.2% | 29% | 43.6%
Cc1ccc(-c2cc(-c3ccccc3)[nH]c(=O)c2C#N)cc1 | 96.4% | 86.8% | 91.2% | 85.3% | 90.8% | 45.7% | 74.9% | 77.3% | 88.4% | 124%
COc1cc(/C=C/C(=O)c2cnn(-c3cc(=O)[nH]c4ccc(Br)cc34)c2C)cc(OC)c1OC | -63.4% (active) | -28% (active) | 4.7% (active) | -9.41% (active) | -60.4% (active) | 25.7% | -89.1% (active) | 8.86% (active) | -73% (active) | -80.7% (active)
Cc1ccc(C(=O)Nc2cc(-c3ccccc3)cc(C(F)(F)F)c2)cc1C#Cc1cnc2cccnn12 | 63.3% | 51.2% | 102% | 108% | 51.1% | 95.4% | 56.3% | 68.9% | 60% | 73.1%
COc1ccc2[nH]c(O)c(N=Nc3nc(-c4ccc(C#N)cc4)cs3)c2c1 | 55.9% | 98.4% | 83.9% | 77.5% | 29.2% | 25.1% | 65.4% | 51.8% | -73.4% (active) | 86%
Cc1nc2sccn2c1-c1nnc(SCC(C)C)o1 | 85.9% | 62% | 82.1% | 95.2% | 97% | 64.4% | 71.5% | 91.3% | 82.3% | 106%
CN1C(=O)C(O)(CC(=O)c2cc3ccccc3oc2=O)c2ccccc21 (stereo not drawn) | 93.3% | 81% | 103% | 97% | 114% | 110% | 92.7% | 111% | 105% | 114%
COc1ccc(C(=O)/C=C/c2ccc3c(c2)OCCO3)cc1S(N)(=O)=O | 73% | 116% | 84.6% | 29.7% | 68.3% | 94.5% | 43.8% | 47.6% | 76.5% | 91.9%
COc1ccc(/C=C/C(=O)c2ccc(S(=O)(=O)NCCNc3nc(N(C)C)nc(N4CCOCC4)n3)cc2)cc1 | 97.7% | 89.6% | 91.7% | 102% | 104% | 93.1% | 64.7% | 91.5% | 80.1% | 110%
